In PubChem BioAssay (NCI) one finds growth data, which are given here for 14 molecules.

Among the test systems are T-47D breast; BT-549 breast; MDA-MB-435 melanoma; SW-620 colon; MCF7 breast; HCT-116 colon; HCC-2998 colon; KM12 colon.
What all share (experiment): NCI-60 one-dose screen, 48 h (100 = growth as untreated, 0 = no growth, -100 = all killed)
What all share (conditions): 10 µM unless noted

Values joined by “and” are separate entries in the source; they are usually repeats but may differ in a detail not shown here. Identical values can stand only once. This is part of a sample that, as a whole, favours compounds with a hit. Of some 83,000 tested, about 20% had one in any assay.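 48-hour exposure, single concentration, 96-well plates; percent growth endpoint where 0 means no net growth. Active: below 10.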 Unmarked numbers belong to inactive results. Active and inactive are the calls of the source.

Take `CC1(C)C(N)=Nc2cc(OCCCCN3Cc4ccccc4C3)c(OCC3CC3)cc21`: the growth is 37.7% in the experiment on T-47D breast; 83.7% in the experiment with BT-549 breast; 71.9% in the experiment with MDA-MB-435 melanoma; 92.8% in the experiment on SW-620 colon; 48.5% in the experiment on MCF7 breast; 47% in the experiment on HCT-116 colon. The growth in the experiment on HCC-2998 colon was -0.545% (active); with KM12 colon, 96%.
Turning to `O=c1c(/C=C/c2ccco2)nnc2sc(Nc3ccc(Cl)cc3)nn12`, the growth in the experiment with T-47D breast is 88.2%; in the experiment with BT-549 breast, 99.9%; in the experiment on MDA-MB-435 melanoma, 100%; in the experiment on SW-620 colon, 103%; in the experiment with MCF7 breast it was 82.5%; in the experiment on HCT-116 colon, 99%. Further, the growth with HCC-2998 colon was 96.3%; with KM12 colon, 103%.
As to `N#C/C(=C\c1ccc(Br)cc1)n1nnc2c(F)cccc21`, the growth in the experiment with T-47D breast is 14.2%; in the experiment on BT-549 breast, 12%; in the experiment with MDA-MB-435 melanoma, -26.8% (active); in the experiment with SW-620 colon, -22.1% (active); in the experiment on MCF7 breast, 12.7%; with HCT-116 colon, -27.5% (active). The values for the growth in the experiment on HCC-2998 colon and in the experiment with KM12 colon were -38.4% (active) and 4.37% (active), respectively.
For the molecule `COc1ccc(/C(C)=C(\c2ccc(OCCN3CCCCCC3)cc2)c2ccc(OC(=O)C3CCCCC3)cc2)cc1`, the growth was -57% (active) in the experiment with T-47D breast; -78.2% (active) with BT-549 breast; -77.1% (active) in the experiment with MDA-MB-435 melanoma; -49.8% (active) in the experiment on SW-620 colon; -23.6% (active) with MCF7 breast; -63.9% (active) in the experiment on HCT-116 colon. For the same molecule, the values for the growth in the experiment with HCC-2998 colon and in the experiment on KM12 colon were -79% (active) and -54.1% (active), respectively.
For the molecule `CC12OC(CC(O)C1O)n1c3ccccc3c3c4c(c5c6ccccc6n2c5c31)C(=O)N(CCN1CCOCC1)C4=O` (configuration not stated), the growth was -5.19% (active) in the experiment on T-47D breast; 22.6% with BT-549 breast; 21.7% in the experiment on MDA-MB-435 melanoma; 16% in the experiment with SW-620 colon; 4.28% (active) in the experiment with MCF7 breast; 14.1% in the experiment with HCT-116 colon. Also, the growth was 6.48% (active) in the experiment on HCC-2998 colon and 14.6% with KM12 colon.
`O=C1c2cccc3cccc(c23)C(=O)N1N1C(=O)c2cccc3c(N4CCNCC4)ccc(c23)C1=O`: the growth with T-47D breast is 93.6%; in the experiment with BT-549 breast, 89.8%; in the experiment with MDA-MB-435 melanoma, 99.9%; with SW-620 colon it was 78.7%; with MCF7 breast it was 29%; with HCT-116 colon it was 58.1%. For the same molecule, the growth with HCC-2998 colon was 79.4%; in the experiment with KM12 colon, 82.2%.
Turning to `COc1cc(OC)cc(-c2ccc(-c3ccc(C(=N)N)cn3)s2)c1`, the growth was 96.7% with T-47D breast; 95.1% with BT-549 breast; 82.5% with MDA-MB-435 melanoma; 5.08% (active) in the experiment with SW-620 colon; 13% in the experiment with MCF7 breast; -12.6% (active) with HCT-116 colon. For the same molecule, the growth is 56.1% with HCC-2998 colon and 40.7% in the experiment on KM12 colon.
With `O=c1ccc2nc(-c3ccccn3)nn(-c3ccccc3)c-2c1`, the growth was -28.4% (active) in the experiment on T-47D breast; 86.6% in the experiment on BT-549 breast; 90.7% in the experiment on MDA-MB-435 melanoma; -61.8% (active) in the experiment on SW-620 colon; -56% (active) in the experiment on MCF7 breast; 48.7% in the experiment on HCT-116 colon. Moreover, the growth with HCC-2998 colon was 98.8%; in the experiment with KM12 colon, 98.4%.
In the case of `Cc1c(CC(=O)OCCO)cc(-c2ccc(Cl)cc2)n1-c1ccccc1`, the growth was 72.3% in the experiment with T-47D breast; 109% in the experiment on BT-549 breast; 98.7% with MDA-MB-435 melanoma; 104% with SW-620 colon; 93% in the experiment with MCF7 breast; 102% in the experiment with HCT-116 colon. The growth with HCC-2998 colon is 118%; in the experiment with KM12 colon, 99.1%.
On to `COc1nc2ccc(C)cc2cc1/C=[N+](\[O-])c1ccccc1`, for which the growth with T-47D breast was 66.5%; in the experiment on BT-549 breast, 95.8%; in the experiment on MDA-MB-435 melanoma, 96.9%; in the experiment with SW-620 colon, 49.9%; in the experiment on MCF7 breast, 58.6%; in the experiment with HCT-116 colon, 15.1%. In addition, the growth was 98.2% in the experiment on HCC-2998 colon and 90.5% in the experiment on KM12 colon.
On to `O=C1CCCCN1CCCCC#Cc1cccc(C#Cc2cccnc2)c1`, for which the growth is 84.1% in the experiment with T-47D breast; 265% with BT-549 breast; 84.6% in the experiment with MDA-MB-435 melanoma; 101% with SW-620 colon; 101% with MCF7 breast; 141% and 39.7% in the experiment with HCT-116 colon. Further, the growth in the experiment on HCC-2998 colon is 77.2%; in the experiment on KM12 colon, 73.6%.
`O=C(Nc1ccc(F)cc1)c1cc2cc(Nc3nc(-c4ccccc4)nc4ccccc34)ccc2oc1=O`: the growth in the experiment on T-47D breast was 95.7%; with BT-549 breast, 100%; in the experiment on MDA-MB-435 melanoma it was 108%; in the experiment with SW-620 colon it was 107%; in the experiment with MCF7 breast, 97.9%; in the experiment with HCT-116 colon, 96.3%. Besides, the growth with HCC-2998 colon is 113%; with KM12 colon, 102%.
On to `CCN1CCN(CC(=O)Nc2nc3ccc(NCc4ccc(C)cc4)cc3s2)CC1`, for which the growth was 50.7% with T-47D breast; 88% with BT-549 breast; -41.8% (active) with MDA-MB-435 melanoma; 44.2% in the experiment with SW-620 colon; 35.6% with MCF7 breast; 13% in the experiment with HCT-116 colon. The growth was 80.9% with HCC-2998 colon and 73% with KM12 colon.
As to `CCCCC1=C(Br)C(=O)c2nc(C)ccc2C1=O`, the growth in the experiment with T-47D breast was 65.7%; with BT-549 breast, 90%; in the experiment with MDA-MB-435 melanoma it was 102%; in the experiment with SW-620 colon, 60.2%; in the experiment on MCF7 breast, 82.1%; in the experiment with HCT-116 colon, 42.7%. Also, the growth in the experiment on HCC-2998 colon was 108%; with KM12 colon it was 98.7%.
